Active and inactive are the calls of the source. How the source made its calls: active means hit-call score of the fitted dose curve at least 0.9, where 1 is the maximum; inactive means score below 0.9.
Assay: CCTE_Harrill_HTTr_Viability_MCF7: CCTE's 6-hour Cell Viability Assessment for the High-Throughput Transcriptomics (HTTr) Platform, in MCF-7 cells cultured in DMEM + 10% fetal bovine serum, Harrill Lab (AID 2284010)
Method in brief: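 Cells were dosed with chemicals in an eight-point dilution series, imaged 6 hours later for propidium iodide uptake, and the endpoint was analyzed by bidirectional fitting against DMSO as negative control.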

Compound	outcome
O=C(O)[C@H](O)[C@@H](O)C(=O)O	inactive
Cc1ccc(S(=O)(=O)NC(=O)NN2CCCCCC2)cc1	inactive
OCCNCCO	inactive
C[C@@H](Oc1ccc(CNC(=O)c2cccnc2Oc2ccc3c(c2)OCO3)c(F)c1)C(=O)O	inactive
CCCCCOC(C)=O	inactive
C[C@]12C=CC(=O)C=C1CC[C@H]1[C@@H]3C[C@@H](O)[C@](O)(C(=O)CO)[C@@]3(C)C[C@H](O)[C@@]12F	inactive
CC(C)CCCCCCOC(=O)C1CCCCC1C(=O)OCCCCCCC(C)C (stereo unspecified)	inactive
O=C(O)c1cccc(C(=O)O)c1	inactive
C=CN1CCCC1=O	inactive
NNC(=O)c1ccncc1	inactive
CC(C)CC(C)O (stereo unspecified)	inactive
NC(N)=O	inactive
Cn1cc[nH]c1=S	inactive
NC(=O)N1c2ccccc2C=Cc2ccccc21	inactive
CNC(C)=O	inactive
CCOC(N)=O	inactive
c1ccc2ncccc2c1	inactive
CC1(C)C(=O)N(Cl)C(=O)N1Cl	inactive
S=P(N1CC1)(N1CC1)N1CC1	inactive
c1ccc2c(c1)-c1cccc3c1c-2cc1ccccc13	inactive
CCCCCCCCCCCCCCCCOS(=O)(=O)O	inactive
OC(Cn1cncn1)(Cn1cncn1)c1ccc(F)cc1F	inactive
Nc1ccn([C@@H]2O[C@H](CO)[C@@H](O)[C@@H]2O)c(=O)n1	inactive
CCn1nc(C)c2c1C(=O)NCC(c1ccc(O)cc1)=N2	inactive
COS(C)(=O)=O	inactive
CCCCN1C(=O)[C@@H]([C@H](O)C2CCCCC2)NC(=O)C12CCN(Cc1ccc(Oc3ccc(C(=O)O)cc3)cc1)CC2	inactive

From PubChem BioAssay (EPA / NIEHS)
